In PubChem BioAssay (Tox21):
Inconclusive results are not listed. The source made the active and inactive calls. Calls follow the shape of the dose curve; as a rule, active = well fitted curve in the direction sought with a large enough effect in the repeat runs; inconclusive = weak or mixed curves; inactive = no such curve, though single readings can be large; an effect the other way counts as inactive or inconclusive.

Key:
[1] = qHTS RealTime-Glo MT Cell Viability Assay in HepG2 cells - 8 hour (AID 1224873); also: nearly all actives have a fitted effect of over 55% in size
Method in brief: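 HepG2 cells (600/well) mixed with RealTime-Glo MT reagent, settled 5 h at 37 C/5% CO2 before compound addition. Nonlytic NanoLuc luminescence from viable-cell prosubstrate reduction read repeatedly during 40 h treatment at 37 C.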

[2] = qHTS RealTime-Glo MT Cell Viability Assay in HEK293 cells - 40 hour (AID 1224874); details: RealTime-Glo luminescence; max response: hits give low values; also: nearly all actives have a fitted effect of over 50% in size
Method in brief: (§1)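 Tox21 screen in HEK293 using RealTime-Glo MT chemistry, with cells and reagent co-dispensed. Luminescence proportional to viable cell number was captured at intervals during 40 h compound exposure at 37 C.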

[3] = A CellTox Green Cytotoxicity Assay to monitor cytotoxicity in HEK293 cells - 24 hour (AID 1224875); also: series mostly up to about 77 µM; nearly all actives have a fitted effect of over 45% in size
Method in brief: (§2)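 Seeding of HEK293 cells together with cytotoxicity dye preceded a 5 h incubation at 37 C/5% CO2. Test compounds in DMSO were then added and fluorescence monitored across 40 h.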

[4] = A CellTox Green Cytotoxicity Assay to monitor cytotoxicity in HepG2 cells - 16 hour (AID 1224876); also: nearly all actives have a fitted effect of over 45% in size
Method in brief: (§3)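 Nonlytic assay: viable cells exclude the dye, so fluorescence scales with cell death. HepG2 at 600 cells/well, compounds added after 5 h, signal read across 40 h.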

[5] = qHTS RealTime-Glo MT Cell Viability Assay in HepG2 cells - 32 hour (AID 1224877); also: nearly all actives have a fitted effect of over 55% in size
Method in brief: (§4)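 Viability was tracked continuously by NanoLuc luminescence from prosubstrate reduced by living HepG2 cells, at successive time points over 40 h of compound exposure. Cells with reagent were preincubated 5 h at 37 °C before compound addition.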

[6] = A CellTox Green Cytotoxicity Assay to monitor cytotoxicity in HepG2 cells - 24 hour (AID 1224878); also: nearly all actives have a fitted effect of over 45% in size
Method in brief: as §3

[7] = A CellTox Green Cytotoxicity Assay to monitor cytotoxicity in HepG2 cells - 40 hour (AID 1224879); also: nearly all actives have a fitted effect of over 40% in size
Method in brief: as §3

[8] = qHTS RealTime-Glo MT Cell Viability Assay in HEK293 cells - 0 hour (AID 1224880); also: top concentration of the series differs between compounds; nearly all actives have a fitted effect of over 45% in size
Method in brief: as §1

[9] = A CellTox Green Cytotoxicity Assay to monitor cytotoxicity in HEK293 cells - 32 hour (AID 1224881); also: nearly all actives have a fitted effect of over 40% in size
Method in brief: as §2

[10] = A CellTox Green Cytotoxicity Assay to monitor cytotoxicity in HepG2 cells - 0 hour (AID 1224882); also: nearly all actives have a fitted effect of over 35% in size
Method in brief: as §3

[11] = A CellTox Green Cytotoxicity Assay to monitor cytotoxicity in HepG2 cells - 32 hour (AID 1224883); also: nearly all actives have a fitted effect of over 50% in size
Method in brief: as §3

[12] = A CellTox Green Cytotoxicity Assay to monitor cytotoxicity in HEK293 cells - 8 hour (AID 1224884); also: nearly all actives have a fitted effect of over 35% in size
Method in brief: as §2

[13] = qHTS RealTime-Glo MT Cell Viability Assay in HepG2 cells - 16 hour (AID 1224885); also: nearly all actives have a fitted effect of over 50% in size
Method in brief: as §4

[14] = qHTS RealTime-Glo MT Cell Viability Assay in HEK293 cells - 24 hour (AID 1224886); also: top concentration of the series differs between compounds; nearly all actives have a fitted effect of over 50% in size
Method in brief: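 Viability tracked continuously by luminescence as live cells reduce a prosubstrate for NanoLuc; HEK293 cells preincubated 5 h, compound-treated at 37 C, and read at 0, 8, 16, 24, 32 and 40 h.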

[15] = qHTS RealTime-Glo MT Cell Viability Assay in HEK293 cells - 8 hour (AID 1224887)
Method in brief: as §1

[16] = A CellTox Green Cytotoxicity Assay to monitor cytotoxicity in HEK293 cells - 16 hour (AID 1224888); also: nearly all actives have a fitted effect of over 35% in size
Method in brief: as §2

[17] = qHTS RealTime-Glo MT Cell Viability Assay in HepG2 cells - 0 hour (AID 1224889); also: nearly all actives have a fitted effect of over 50% in size
Method in brief: as §4

[18] = A CellTox Green Cytotoxicity Assay to monitor cytotoxicity in HepG2 cells - 8 hour (AID 1224890); also: nearly all actives have a fitted effect of over 45% in size
Method in brief: as §3

[19] = qHTS assay to identify small molecule antagonists of the estrogen receptor alpha (ER-alpha) signaling pathway using the BG1 cell line in the presence of 0.1 nM 17-beta-estradiol - cell viability counter screen (AID 1259241); also: nearly all actives have a fitted effect of over 40% in size
Method in brief: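 CellTiter-Fluor read (30 min, 37C) on ER-alpha/ERE-luc VM7Luc4E2 cells; 22 hr compound treatment; agonist 0.1 nM E2 final; same-well multiplex.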

[20] = qHTS assay to identify small molecule antagonists of the androgen receptor (AR) signaling pathway using the MDA cell line in the presence of 0.5 nM R1881 - cell viability counter screen (AID 1259242); also: nearly all actives have a fitted effect of over 45% in size
Method in brief: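 R1881 at 0.5 nM final stimulated MDA-kb2 cells during 16 hr compound treatment at 37C. Cytotoxicity read: CellTiter-Fluor fluorescence after 30 min.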
% is scaled to controls: 0 for no effect and ±100 for the full control effect.

CCOc1ccccc1OCC
inactive: outcome [1] | max response [2] 5.1% | outcome [3] | outcome [4] | Potency [5] | outcome [6] | Potency [7] | Potency [8] | outcome [9] | Potency [10] | Potency [11] | outcome [12] | outcome [13] | Potency [14] | Potency [15] | outcome [16] | Potency [17] | outcome [18] | outcome [19] | outcome [20]

CCN(C=O)CC
inactive: outcome [1] | max response [2] 2.6% | outcome [3] | outcome [4] | Potency [5] | outcome [6] | Potency [7] | Potency [8] | outcome [9] | Potency [10] | Potency [11] | outcome [12] | outcome [13] | Potency [14] | Potency [15] | outcome [16] | Potency [17] | outcome [18] | outcome [19] | outcome [20]

Cc1ncc(COP(=O)(O)O)c(C=O)c1O
inactive: outcome [1] | max response [2] -0.601% | outcome [3] | outcome [4] | Potency [5] | outcome [6] | Potency [7] | Potency [8] | outcome [9] | Potency [10] | Potency [11] | outcome [12] | outcome [13] | Potency [14] | Potency [15] | outcome [16] | Potency [17] | outcome [18] | outcome [19] | outcome [20]

NC(=O)NC1N=C([O][Al])NC1=O (centres undefined)
inactive: outcome [1] | max response [2] 1.53% | outcome [3] | outcome [4] | Potency [5] | outcome [6] | Potency [7] | Potency [8] | outcome [9] | Potency [10] | Potency [11] | outcome [12] | outcome [13] | Potency [14] | Potency [15] | outcome [16] | Potency [17] | outcome [18] | outcome [19] | outcome [20]

CCCCCCCCN1CCCC1=O
inactive: outcome [1] | max response [2] -3.59% | outcome [3] | outcome [4] | Potency [5] | outcome [6] | Potency [7] | Potency [8] | outcome [9] | Potency [10] | Potency [11] | outcome [12] | outcome [13] | Potency [14] | Potency [15] | outcome [16] | Potency [17] | outcome [18] | outcome [19] | outcome [20]

C[N+]1(CC2COC(c3ccccc3)(c3ccccc3)O2)CCCCC1 (centres undefined)
inactive: viability change, negative = cytotoxic [1] 1.12% [at 15.8 µM] | max response [2] -1.89% | activity change [3] -7.42% [at 15.8 µM] | cytotoxicity increase [4] -3.73% [at 15.8 µM] | activity change, negative = cytotoxic [5] -9% [at 15.8 µM] | cytotoxicity [6] -0.651% [at 15.8 µM] | cytotoxicity increase [7] -0.954% [at 15.8 µM] | activity change, negative = cytotoxicity [8] -4.13% [at 15.8 µM] | cytotoxicity increase [9] -8.36% [at 15.8 µM] | cytotoxicity [10] -9.88% [at 15.8 µM] | cytotoxicity increase [11] -0.506% [at 15.8 µM] | cytotoxicity increase [12] -4.15% [at 15.8 µM] | activity change, negative = cytotoxic [13] -0.0866% [at 15.8 µM] | activity change, negative = cytotoxicity [14] -2.13% [at 15.8 µM] | activity change, negative = cytotoxicity [15] 0.757% [at 15.8 µM] | activity change [16] -8.9% [at 15.8 µM] | activity change, negative = cytotoxicity [17] -6.4% [at 15.8 µM] | cytotoxicity increase [18] 0.368% [at 15.8 µM] | viability change, negative = cytotoxic [20] 1.83% [at 19 µM]

Cc1ccc(-c2ncc(Cl)cc2-c2ccc(S(C)(=O)=O)cc2)cn1
inactive: outcome [1] | max response [2] -19.4% | outcome [3] | outcome [4] | Potency [5] | outcome [6] | Potency [7] | Potency [8] | outcome [9] | Potency [10] | Potency [11] | outcome [12] | outcome [13] | Potency [14] | Potency [15] | outcome [16] | Potency [17] | outcome [18] | outcome [19] | outcome [20]

CC(=O)Oc1cccc(C)c1
inactive: outcome [1] | max response [2] 2.59% | outcome [3] | outcome [4] | Potency [5] | outcome [6] | Potency [7] | Potency [8] | outcome [9] | Potency [10] | Potency [11] | outcome [12] | outcome [13] | Potency [14] | Potency [15] | outcome [16] | Potency [17] | outcome [18] | outcome [20]

Cc1ccccc1N=C(N)N=C(N)N
inactive: outcome [1] | max response [2] -9.52% | outcome [3] | outcome [4] | Potency [5] | outcome [6] | Potency [7] | Potency [8] | outcome [9] | Potency [10] | Potency [11] | outcome [12] | outcome [13] | Potency [14] | Potency [15] | outcome [16] | Potency [17] | outcome [18] | outcome [19] | outcome [20]

CN(C)C(=O)Oc1ccc[n+](C)c1
inactive: outcome [1] | max response [2] 5.97% | outcome [3] | outcome [4] | Potency [5] | outcome [6] | Potency [7] | Potency [8] | outcome [9] | Potency [10] | Potency [11] | outcome [12] | outcome [13] | Potency [14] | Potency [15] | outcome [16] | Potency [17] | outcome [18] | outcome [19] | outcome [20]

CC(C)NNC(=O)c1ccncc1
inactive: outcome [1] | max response [2] 9.38% | outcome [3] | outcome [4] | Potency [5] | outcome [6] | Potency [7] | Potency [8] | outcome [9] | Potency [10] | Potency [11] | outcome [12] | outcome [13] | Potency [14] | Potency [15] | outcome [16] | Potency [17] | outcome [18] | outcome [20]

C=CCCC(=O)O
inactive: outcome [1] | max response [2] 7.36% | outcome [3] | outcome [4] | Potency [5] | outcome [6] | Potency [7] | Potency [8] | outcome [9] | Potency [10] | Potency [11] | outcome [12] | outcome [13] | Potency [14] | Potency [15] | outcome [16] | Potency [17] | outcome [18] | outcome [20]

CC1=NN(c2cc(S(=O)(=O)O)ccc2Cl)C(=O)C1N=Nc1ccccc1 (centres undefined)
inactive: outcome [1] | max response [2] 8.94% | outcome [3] | outcome [4] | Potency [5] | outcome [6] | Potency [7] | Potency [8] | outcome [9] | Potency [10] | Potency [11] | outcome [12] | outcome [13] | Potency [14] | Potency [15] | outcome [16] | Potency [17] | outcome [18]
